Our source for the Potency values is PubChem BioAssay AID624002 (National Center for Advancing Translational Sciences (NCATS), 2012).

This is one part of the list. Records with an inconclusive call do not appear. The source made the active and inactive calls. Calls come from the whole dose curve; as a rule, active = well fitted inhibition curve with a large enough effect; inconclusive = small, poorly fitted or top-dose-only effect; inactive = no such curve, though single readings can be large or run the other way.
Potency is the fitted concentration of half-maximal effect.

Isocitrate dehydrogenase [NADP] cytoplasmic (Homo sapiens), sequence (O75874 whole entry R132H, stated change not applied): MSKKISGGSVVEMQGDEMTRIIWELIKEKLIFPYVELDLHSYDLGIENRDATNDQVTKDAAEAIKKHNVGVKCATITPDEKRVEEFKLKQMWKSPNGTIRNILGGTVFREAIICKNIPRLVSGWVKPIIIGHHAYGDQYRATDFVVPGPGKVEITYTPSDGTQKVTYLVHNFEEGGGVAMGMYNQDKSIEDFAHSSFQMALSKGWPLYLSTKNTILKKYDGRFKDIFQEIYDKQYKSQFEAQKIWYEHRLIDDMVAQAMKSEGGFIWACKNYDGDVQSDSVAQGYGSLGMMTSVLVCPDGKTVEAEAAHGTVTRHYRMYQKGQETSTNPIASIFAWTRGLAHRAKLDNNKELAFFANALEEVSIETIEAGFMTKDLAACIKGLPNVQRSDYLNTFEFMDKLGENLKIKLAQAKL

The assay deals with Isocitrate dehydrogenase [NADP] cytoplasmic (Homo sapiens) (UniProt O75874). In words: qHTS for Inhibitors of mutant isocitrate dehydrogenase 1 (IDH1): Confirmation of Cherrypicks. Note: nearly all actives have a fitted effect of over 50% in size. Particulars: IDH1 R132H enzyme, NADPH diaphorase/resazurin fluorescence; series mostly up to 76.6 µM. The text has this:
Malignant glioblastomas (WHO grade IV), including primary and secondary glioblastomas, are among the most lethal with a median survival of one year, and unfortunately they are also the most prevalent type of brain tumors. By and large the standard of care of gliomas remains the use of the oral alkylating agent temozolomide and radiotherapy following surgical tumor resection. There is an urgent unmet medical need for novel therapeutics for gliomas. IDH mutations occur in up to 70% of grade II-IV secondary glioblastomas, and IDH1 R132H is the most prevalent mutation. […] Wild-type IDH1 catalyzes the conversion of isocitrate to -ketoglutarate with the concomitant reduction of NADP+ to NADPH. In contrast, IDH1 R132H catalyzes the conversion of -ketoglutarate to 2-hydroxyglutarate (2-HG) with the concomitant oxidation of NADPH to NADP+ [5]. Recently, a second significant advancement for the field was the finding that IDH is an oncogene, and that its metabolic product 2-HG may contribute to the pathogenesis of IDH-mutated cancers. […] Although this link to cancer is tantalizing, the direct evidence of how 2-HG drives pathogenesis of gliomas and AML remains a subject of further research. The goal of this screen is to find small-molecule inhibitors of IDH1 R132H using a biochemical assay that measures substrate NADPH consumption through the use of a diaphorase/resazurin-coupled system. Inhibition of the IDH1 R132H enzymatic reaction leads to an increase in the amount of NADPH relative to a DMSO control and a concomitant increase in the fluorescence of the diaphorase/resazurin enzyme product resorufin at 590 nm. Compounds were screened as a concentration-titration series that ranged from 76 microM to 0.15 uM. NIH Molecular Libraries Probe Production Network [MLPCN] NIH Chemical Genomics Center [NCGC] MLSCN Grant: R03 DA032129 PI Name: Dr. Lenny Dang
Enzyme buffer was dispensed into black, solid 1536-well plates at 3 microL/well in 20 mM Tris buffer, pH 7.5, containing final concentrations of 10 mM MgCl2, 20 mM NaCl, 0.001% Tween20, 0.05% BSA, 2 mM beta-ME and 5.2 nM IDH1 R132H. Then, 23 nL of compounds or DMSO were delivered to each well using a pin tool. The inherent compound fluorescence was measured at this point at 590 nm on a ViewLux plate reader (Ex 525, Em 598, bodipy filter). The substrate buffer (3 uL; 20 mM Tris buffer, pH 7.5, containing final concentrations of 10 mM MgCl2, 20 mM NaCl, 0.001% Tween20, 0.05% BSA, 0.008 mM NADPH, and 1 mM a-ketoglutarate) was added to start the enzymatic reaction, and the plate was briefly spun at 270xg. After the reaction was allowed to progress for 80 minutes at room temperature, the remaining NADPH was detected with the diaphorase/resazurin-coupled system. Three microL of detection buffer (20 mM Tris buffer, pH 7.5, containing final concentrations of 10 mM MgCl2, 20 mM NaCl, 0.001% Tween20, 0.05% BSA, 0.53 uM diaphorase and 0.012 mM resazurin) was added, and after 5 minutes the fluorescence at 590 nm was measured on an Envision plate reader (Ex 544, Em 590, bodipy filter, 10 flashes). The %Activity was determined from the corrected fluorescence values. As no specific IDH1 R132H inhibitors have been identified in the literature, 1x (5.2 nM) and 0x IDH1 R132H enzyme controls (untreated) were included to normalize % Activity of identified inhibitors; 0x enzyme values corresponded to 100 % Activity (full inhibition), while 1x IDH1 R132H enzyme values were used to normalize 0 %A ctivity (no inhibition). Concentration-response curves were fitted to the signals arising from the resulting fluorescence. The concentration-response curves were then classified based on curve quality (r2), response magnitude and degree of measured activity, and compounds were subsequently categorized based on their curve class. […] Keywords: Isocitrate dehydrogenase, IDH1, IDH1 R132H, 2-HG, 2-hydroxyglutarate, AML, glioma, MLSMR, MLPCN, NIH Roadmap, qHTS, NCGC
For orientation: Quantitative high-throughput screening tests each substance at several concentrations.
As for `O=C1c2cccc3cccc(c23)C(=O)N1CCCCCc1n[nH]c(=S)o1`, the Potency is 39.8 µM (active). Then `COC(=O)c1ccc(-c2c(-c3ccccc3)ncc3cc(OC)c(OC)cc23)cc1`, with 12.6 µM (active). Then `Cc1ccc(-c2nn(-c3ccccc3)cc2/C=C2\SC(=S)N(CCCCCC(=O)O)C2=O)o1`, with 22.4 µM (active); and `CCOC(=O)c1ccc(N2C(=O)c3n[nH]c(-c4ccco4)c3C2c2ccc(O)cc2)cc1` (centres undefined), with 39.8 µM (active). Then `N#CC1=C(N)C(C#N)(C#N)[C@H](c2ccsc2)[C@H]2COCC=C12`, with 44.7 µM (active); and `COc1ccc(Cl)cc1-n1c(=S)sc2c(=O)n(-c3ccc(F)cc3)c(SCC(=O)O)nc21`, with 7.94 µM (active). On to `COc1cc(/C=C2/C(=O)ON=C2C)ccc1OCc1ccccc1F`, for which the Potency was 44.7 µM (active). Take `Cn1c(COc2ccc(Cl)cc2)nc2ccccc2c1=O`: the Potency entry was “inactive”. Then `COc1cc2c(-c3ccc4c(c3)OCO4)c(-c3ccsc3)oc(=O)c2cc1OC`, with 6.31 µM (active); and `CCCc1nc2c(c(=O)c3ccccc3n2C)c(=O)n1C1CCCCCC1`, with 8.91 µM (active). Turning to `COc1cc(/C=C2/SC(=S)N(Cc3ccccc3)C2=O)cc(OC)c1O`, the Potency was 39.8 µM (active). Then `CCCCOc1ccc(CN2C(=O)C(=O)c3cc(Br)cc(C)c32)cc1OC`, with 22.4 µM (active). Then `CCC(C)(C)NC(=O)C(c1cccn1C)N(Cc1ccc(C)cc1)C(=O)Cn1nnc2ccccc21` (centres undefined), with 25.1 µM (active); and `COc1ccc(C(CCN(Cc2ccc(OC)c(OC)c2)C(=O)CCl)c2ccccc2)cc1` (centres undefined), with 15.8 µM (active).

As for `Cc1cccc(N(C(=O)Cc2cccs2)C(C(=O)NC2CCCC2)c2ccsc2)c1` (centres undefined), the Potency was 3.55 µM (active).

As to `COc1ccc(/C=N/Nc2cc(N3CCOCC3)nc(C)n2)c(OC)c1`, the Potency is 15.8 µM (active).

Consider `COC(=O)c1cccc(N(C(=O)c2ccco2)C(C(=O)NC2CCCC2)c2ccco2)c1` (centres undefined), for which the Potency is 22.4 µM (active). Then `CCCCC(=O)NC(c1ccc(OC)c(OC)c1)c1ccc2cccnc2c1O` (centres undefined), with “inactive”; and `CCOC(=O)c1oc2c(CN3CCN(CCO)CC3)c(O)c(CC)cc2c(=O)c1-c1nc2ccccc2s1`, with 22.4 µM (active). Then `Cc1nc(C)c(C(=O)N(c2ccc(C)c(C)c2)C(C(=O)NCc2ccco2)c2ccccc2)s1` (centres undefined), with 17.8 µM (active); and `CC(C)Nc1nc(N(c2ccccc2)c2ccccc2)nc(-n2ccnc2)n1`, with 39.8 µM (active); and `COc1ccc(/C=C2/SC(=O)N(CCCCCC(=O)Nc3ccccc3C(=O)O)C2=S)cc1`, with 39.8 µM (active). Then `Cc1nc(-c2ccc(Cl)cc2)sc1C(=O)CBr`, with 44.7 µM (active). For the compound `CCCOc1ccc(C2c3c(-c4ccccc4O)n[nH]c3C(=O)N2Cc2cccnc2)cc1` (centres undefined), the Potency was 14.1 µM (active). For the compound `O=C(NC(Nc1nc2ccc([N+](=O)[O-])cc2s1)(C(F)(F)F)C(F)(F)F)c1ccccc1`, the Potency was 3.55 µM (active). Then `Cc1ccc2nc(N3C(=O)C(O)=C(C(=O)c4ccco4)C3c3cccc(O)c3)sc2c1` (centres undefined), with 28.2 µM (active). Then `C(=N/Nc1cc(N2CCOCC2)nc(N2CCOCC2)n1)/c1ccccc1`, with 39.8 µM (active).

With `CCCc1[nH]nc2c1C(c1ccc(OC)c(Cn3nc(C)c(Br)c3C)c1)C(C#N)=C(N)O2` (centres undefined), the Potency is 31.6 µM (active). Then `CCCNc1ncnc2c1c(-c1ccccc1)cn2-c1ccc(OCC)cc1`, with 11.2 µM (active).
